Records with an inconclusive call do not appear. A structure can be active in one record and inactive in another. Active and inactive are the calls of the source. Rule for the calls, unless noted: active = hit-call score of the fitted dose curve at least 0.9, where 1 is the maximum; inactive = score below 0.9.
Tests used:
[1] = read-out: Monocyte Chemoattractant Protein-1 (MCP1), CCL2 (gene 6347); assay: BSK_4H_MCP1: BioMAP Diversity Plus: 4H Assay for Monocyte Chemoattractant Protein-1 (MCP1) Biomarker Activity (AID 2283018); details: primary human endothelial cells (HUVEC); actives raise or lower the signal
Method in brief: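 Endothelial cells from umbilical vein were treated with test chemical, then after 24 h MCP-1 levels were quantified by ELISA; endpoint values came from bidirectional fitting with DMSO as baseline of activity.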

[2] = read-out: Human Leukocyte Antigen - DR isotype (HLADR), HLA-DRA (gene 3122); assay: BSK_3C_HLADR: BioMAP Diversity Plus: 3C Assay for Human Leukocyte Antigen - DR isotype (HLADR) Biomarker Activity (AID 2283019); details: primary human endothelial cells (HUVEC); actives raise or lower the signal
Method in brief: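 ELISA readout of surface HLA-DR on human umbilical vein endothelium, taken 24 h after chemical treatment. Gain- and loss-of-signal were both fitted relative to DMSO.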

[3] = read-out: Interleukin-8 (IL8), CXCL8 (gene 3576); assay: BSK_3C_IL8: BioMAP Diversity Plus: 3C Assay for Interleukin-8 (IL8) Biomarker Activity (AID 2283020); details: primary human endothelial cells (HUVEC); actives raise or lower the signal
Method in brief: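 Endothelial primary cells of human umbilical vein origin are dosed with chemical; after 24 h the IL-8 biomarker is measured by ELISA, and concentration–response is fitted in both directions versus DMSO.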

[4] = read-out: Monokine induced gamma interferon (MIG), CXCL9 (gene 4283); assay: BSK_3C_MIG: BioMAP Diversity Plus: 3C Assay for Monokine induced gamma interferon (MIG) Biomarker Activity (AID 2283021); details: primary human endothelial cells (HUVEC); actives raise or lower the signal;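 for AC50: MIG protein level measured by immunoassay in the treated endothelial cultures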
Method in brief: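 Endothelial primary cells (human umbilical vein) are dosed with test chemical in the 3C system. MIG levels are measured by ELISA at 24 h and fitted in both directions relative to DMSO.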

[5] = biological target: human Vitamin D Receptor (VDR), VDR (gene 7421) (UniProt P11473); assay: ATG_VDR_TRANS: Attagene TRANS-FACTORIAL HepG2 Assay for human Vitamin D Receptor (VDR) (AID 2283022; active = hit-call score of the fitted dose curve at least 0.9, where 1 is the maximum)
Method in brief: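 Steps: transfect HepG2 with GAL4-UAS-driven reporter constructs; dose compounds 24 h; isolate RNA, reverse-transcribe, PCR-amplify with 6-FAM-labelled primer extension and HpaI digestion; quantify fragments by capillary electrophoresis relative to DMSO.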

[6] = BSK_3C_SRB: Viability Assessment in the BioMAP Diversity Plus: 3C Assay (AID 2283023); details: primary human endothelial cells (HUVEC);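 note: fitted both ways against DMSO so a hit may be signal rise or drop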
Method in brief: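 Absorbance at 560 nm of sulforhodamine B-stained (0.1%) total protein served as a cytotoxicity readout in human umbilical vein endothelial cells, 24 h after chemical treatment. Signal was fitted bidirectionally relative to DMSO.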

[7] = read-out: Matrix Metallopeptidase 1 (MMP1), MMP1 (gene 4312); assay: BSK_BE3C_MMP1: BioMAP Diversity Plus: BE3C Assay for Matrix Metallopeptidase 1 (MMP1) Biomarker Activity (AID 2283024); details: primary human bronchial epithelial cells; actives raise or lower the signal
Method in brief: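 MMP1 signal, measured by ELISA after a 24 h chemical exposure of human primary bronchial epithelial cells, is analysed with bidirectional fitting using DMSO as negative control.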

[8] = BSK_3C_Vis: BioMAP Diversity Plus: 3C Assay for Morphology Visualization (AID 2283025); details: primary human endothelial cells (HUVEC);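 note: fitted both ways so gain or loss versus DMSO counts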
Method in brief: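 Morphology read by light microscopy serves as a background control for the multiplexed 3C assay in human umbilical vein endothelial cells, taken 24 h after dosing, with DMSO as the negative control and bidirectional curve fitting.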

[9] = BSK_4H_SRB: Viability Assessment in the BioMAP Diversity Plus: 4H Assay (AID 2283027); details: primary human endothelial cells (HUVEC);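 note: cells exposed to compound for 24 h before staining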;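 for AC50: curves fitted both ways versus DMSO so AC50 may be loss or gain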
Method in brief: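 HUVEC, 24 h post-dose; 10% TCA fix, 0.1% SRB stain, A560 nm. Total protein = overt cytotoxicity, parallel to biomarker read. Bidirectional fit vs DMSO baseline.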

[10] = read-out: Pselectin, SELP (gene 6403); assay: BSK_4H_Pselectin: BioMAP Diversity Plus: 4H Assay for Pselectin Biomarker Activity (AID 2283026); details: primary human endothelial cells (HUVEC); actives raise or lower the signal
Method in brief: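 Endothelial primary cells (human umbilical vein) are dosed, incubated 24 h, and assayed for surface P-selectin by ELISA; responses in either direction are fitted relative to the DMSO negative control.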

Measured: AC50

human Vitamin D Receptor (VDR), VDR (gene 7421), sequence (P11473 whole entry, looked up, the tested form may be a part): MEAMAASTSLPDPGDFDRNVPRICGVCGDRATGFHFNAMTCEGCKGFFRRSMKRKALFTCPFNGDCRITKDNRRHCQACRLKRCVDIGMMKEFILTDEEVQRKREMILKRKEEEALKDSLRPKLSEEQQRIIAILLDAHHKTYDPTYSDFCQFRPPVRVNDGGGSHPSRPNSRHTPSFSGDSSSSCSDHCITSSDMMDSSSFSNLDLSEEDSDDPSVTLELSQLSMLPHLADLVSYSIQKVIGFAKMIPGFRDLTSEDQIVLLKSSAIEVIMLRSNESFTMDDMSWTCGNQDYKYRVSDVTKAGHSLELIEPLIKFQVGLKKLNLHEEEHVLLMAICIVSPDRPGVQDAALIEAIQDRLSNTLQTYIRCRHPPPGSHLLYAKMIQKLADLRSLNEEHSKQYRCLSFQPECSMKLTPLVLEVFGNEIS

CSC(=O)c1c(C(F)F)nc(C(F)(F)F)c(C(=O)SC)c1CC(C)C
inactive: [4] | [5]
active: [1] 20 µM | [2] 31.1 µM | [3] 32.4 µM | [6] 14.6 µM | [7] 6.22 µM | [8] 13.7 µM | [9] 25.7 µM

C=C(C)CN(CC)c1c([N+](=O)[O-])cc(C(F)(F)F)cc1[N+](=O)[O-]
active: [6] 30 µM | [8] 20 µM
not listed: [5]
inactive: all other assays above

COc1cc(OC)nc(NC(=O)NS(=O)(=O)c2ncccc2OCC(F)(F)F)n1
not listed: [5]
inactive: all other assays above

Clc1cccc(C(Cl)(Cl)Cl)n1
not listed: [5]
inactive: all other assays above

Cn1c(-c2ccccc2)cc(-c2ccccc2)[n+]1C
active: [2] 2.89 µM | [8] 9.8 µM | [9] 1.65 µM
inactive: all other assays above

COC(=O)NS(=O)(=O)c1ccc(N)cc1
not listed: [5]
inactive: all other assays above

CCNC(=O)NC(=O)C(C#N)=NOC
not listed: [5] | [10]
inactive: all other assays above

COc1cc(Cl)c(OC)cc1Cl
active: [9] 3.09 µM
not listed: [5]
inactive: all other assays above

COC(=O)c1c(C(F)F)nc(C(F)(F)F)c(C2=NCCS2)c1CC(C)C
active: [2] 25.2 µM | [6] 33.3 µM | [9] 36.5 µM
not listed: [1]
inactive: all other assays above

CCN(CC)C(=O)C(C)Oc1cccc2ccccc12 (stereo unspecified)
active: [6] 5.16 µM | [7] 5.25 µM | [8] 9.8 µM
not listed: [5]
inactive: all other assays above

CCOC(=O)C(C)OC(=O)c1cc(Oc2ccc(C(F)(F)F)cc2Cl)ccc1[N+](=O)[O-] (stereo unspecified)
active: [1] 6.5 µM | [2] 3.97 µM | [6] 13.3 µM | [9] 13.1 µM
not listed: [5]
inactive: all other assays above

CC(C)(C)C(=O)C(Oc1ccc(Cl)cc1)n1cncn1 (stereo unspecified)
active: [2] 31.4 µM
not listed: [5] | [10]
inactive: all other assays above

CC1(C)CCC(=Cc2ccc(Cl)cc2)C1(O)Cn1cncn1 (stereo unspecified)
active: [2] 5.3 µM | [9] 0.803 µM
inactive: all other assays above

COCC(=O)N(c1c(C)cccc1C)C(C)C(=O)OC (stereo unspecified)
not listed: [5]
inactive: all other assays above

CC1(C)C(C=C(Cl)Cl)C1C(=O)OC(C#N)c1cccc(Oc2ccccc2)c1 (stereo unspecified)
active: [1] 9.17 µM | [6] 8.06 µM | [9] 14 µM
not listed: [5]
inactive: all other assays above

CCOP(=O)(OCC)Oc1nc(Cl)c(Cl)cc1Cl
active: [2] 24.6 µM | [3] 20 µM | [6] 28.8 µM | [8] 16.3 µM | [9] 12.4 µM
inactive: [1] | [4] | [7]

Cc1ccc(N=CN(C)C=Nc2ccc(C)cc2C)c(C)c1
inactive: [7]
active: [1] 31.4 µM | [2] 33 µM | [3] 31.6 µM | [4] 34.5 µM | [6] 32.4 µM | [8] 16.3 µM | [9] 32.3 µM

CN/C(=N\[N+](=O)[O-])NCc1cnc(Cl)s1
not listed: [10]
inactive: all other assays above

CCN(CC)c1nc(C)cc(OP(=S)(OC)OC)n1
active: [6] 29.4 µM | [7] 20 µM
not listed: [10]
inactive: all other assays above

Clc1nc(Cl)nc(Nc2ccccc2Cl)n1
not listed: [1]
inactive: all other assays above

O=P(O)(O)CCCl
not listed: [5] | [10]
inactive: all other assays above

CCCCOCN(C(=O)CCl)c1c(CC)cccc1CC
active: [1] 25.6 µM | [2] 31 µM | [3] 34.5 µM | [4] 32.9 µM | [6] 28.5 µM | [7] 33.2 µM | [8] 29.4 µM | [9] 28.2 µM

CC(C)Oc1cccc(NC(=O)c2ccccc2C(F)(F)F)c1
active: [6] 11.6 µM
not listed: [5] | [10]
inactive: all other assays above

CCOP(=S)(OCC)Oc1nc(Cl)n(C(C)C)n1
not listed: [1]
inactive: all other assays above

COCC(C)N(C(=O)CCl)c1c(C)csc1C (stereo unspecified)
inactive: [1] | [2] | [3] | [4] | [5] | [6] | [7] | [8] | [9]
active: [8] 39 µM

N#CN=C1SCCN1Cc1ccc(Cl)nc1
not listed: [5]
inactive: all other assays above

CNC(=O)Oc1cccc2ccccc12
active: [6] 12.4 µM | [8] 13.7 µM
not listed: [10]
inactive: all other assays above

CCOc1cc(C(C)(C)C)ccc1C1COC(c2c(F)cccc2F)=N1 (stereo unspecified)
active: [1] 18.5 µM | [2] 29.8 µM | [3] 23.9 µM | [4] 32.1 µM | [6] 15.1 µM | [7] 10.3 µM | [8] 22 µM | [9] 27.6 µM
inactive: [5]

COP(=S)(OC)Oc1ccc([N+](=O)[O-])c(C)c1
active: [2] 20 µM | [6] 16.5 µM | [8] 39 µM
not listed: [1]
inactive: all other assays above

CCOc1nc(C(Cl)(Cl)Cl)ns1
active: [2] 13.8 µM
not listed: [1]
inactive: all other assays above

Cc1c(COC(=O)[C@@H]2[C@H](/C=C(\Cl)C(F)(F)F)C2(C)C)cccc1-c1ccccc1
active: [2] 5.44 µM | [6] 11.7 µM | [8] 0.28 µM
not listed: [5] | [10]
inactive: all other assays above

CC1(C)C(C(=O)OC(C#N)c2cccc(Oc3ccccc3)c2)C1(C)C (stereo unspecified)
active: [6] 10.1 µM | [8] 39 µM
not listed: [10]
inactive: all other assays above

OC(c1ccc(Cl)cc1)(c1ccc(Cl)cc1)C(Cl)(Cl)Cl
inactive: [5]
active: [1] 13.8 µM | [2] 12 µM | [3] 15.3 µM | [4] 30.3 µM | [6] 21.2 µM | [7] 34.1 µM | [8] 16.3 µM | [10] 17.3 µM | [9] 28.6 µM

CCOc1nc(F)cc2nc(S(=O)(=O)Nc3c(Cl)cccc3Cl)nn12
not listed: [10]
inactive: all other assays above

COC(=O)N(C(=O)N1CO[C@@]2(C(=O)OC)Cc3cc(Cl)ccc3C2=N1)c1ccc(OC(F)(F)F)cc1
active: [1] 6.07 µM | [6] 3.97 µM | [10] 5.19 µM | [9] 7.13 µM
inactive: all other assays above

Cc1cc(C)nc(Nc2ccccc2)n1
active: [2] 16.6 µM
not listed: [5]
inactive: all other assays above

CC(C)Nc1nc(Cl)nc(NC(C)C)n1
not listed: [1] | [10]
inactive: all other assays above

N#Cc1c[nH]cc1-c1cccc2c1OC(F)(F)O2
active: [2] 20 µM | [3] 8.82 µM | [6] 11.6 µM | [8] 11.2 µM | [9] 6.27 µM
inactive: [4] | [7]

CC(C)=CC1C(C(=O)OCc2coc(Cc3ccccc3)c2)C1(C)C (stereo unspecified)
inactive: [4] | [7] | [10] | [9]
active: [2] 7.53 µM | [3] 9.03 µM | [6] 13.7 µM | [8] 9.8 µM

CS(=O)(=O)c1ccc(C(=O)C2C(=O)CCCC2=O)c([N+](=O)[O-])c1
not listed: [1] | [5] | [10]
inactive: all other assays above

From PubChem BioAssay (EPA / NIEHS)
